Assay [1] concerns the target T1, ETS1 (UniProt P14921).
T1 sequence: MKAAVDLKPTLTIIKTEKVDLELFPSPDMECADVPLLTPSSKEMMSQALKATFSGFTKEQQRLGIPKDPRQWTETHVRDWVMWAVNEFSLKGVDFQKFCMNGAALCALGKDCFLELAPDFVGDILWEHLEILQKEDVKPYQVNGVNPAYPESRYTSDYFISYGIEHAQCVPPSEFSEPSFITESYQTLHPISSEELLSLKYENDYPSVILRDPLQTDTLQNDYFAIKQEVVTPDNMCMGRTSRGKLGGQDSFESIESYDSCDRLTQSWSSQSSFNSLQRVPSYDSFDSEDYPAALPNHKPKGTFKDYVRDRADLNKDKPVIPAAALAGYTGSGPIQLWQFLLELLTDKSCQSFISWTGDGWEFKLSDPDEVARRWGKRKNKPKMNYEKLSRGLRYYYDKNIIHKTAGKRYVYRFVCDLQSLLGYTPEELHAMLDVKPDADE
Description: ETS1 binding intensity (PBM fluorescence), ETS1 alone (arbitrary fluorescence units); higher = stronger binding. As to conditions: ETS1 concentration 1 nM; RUNX1 concentration 0 nM.

The target of assay [2] is T1, ETS1. Description: ETS1 binding intensity (PBM fluorescence) in presence of RUNX1, normalised to ETS1-only experiment (arbitrary fluorescence units); higher = stronger binding. As to conditions: ETS1 concentration 1 nM; RUNX1 concentration 25 nM.
For another assay, the target named is RUNX1 (UniProt Q01196). Description: RUNX1 binding intensity (PBM fluorescence) in presence of ETS1, normalised to RUNX1-only experiment (arbitrary fluorescence units); higher = stronger binding. The following applies: RUNX1 concentration 2 nM; ETS1 concentration 25 nM. On the procedure: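 Cooperative gcPBM on 36-bp genomic probes with neighbouring ETS1 and RUNX1 sites. Recombinant human RUNX1 (2 nM) was incubated alone or with ETS1 (25 nM) and detected with anti-RUNX1 antibody plus Alexa488 secondary. Values are medians over 4 replicate spots; the RUNX1+ETS1 data were normalised to the RUNX1-only data. The probes sit in constant array flanks that are not printed.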
Sequence of RUNX1 (Q01196 whole entry): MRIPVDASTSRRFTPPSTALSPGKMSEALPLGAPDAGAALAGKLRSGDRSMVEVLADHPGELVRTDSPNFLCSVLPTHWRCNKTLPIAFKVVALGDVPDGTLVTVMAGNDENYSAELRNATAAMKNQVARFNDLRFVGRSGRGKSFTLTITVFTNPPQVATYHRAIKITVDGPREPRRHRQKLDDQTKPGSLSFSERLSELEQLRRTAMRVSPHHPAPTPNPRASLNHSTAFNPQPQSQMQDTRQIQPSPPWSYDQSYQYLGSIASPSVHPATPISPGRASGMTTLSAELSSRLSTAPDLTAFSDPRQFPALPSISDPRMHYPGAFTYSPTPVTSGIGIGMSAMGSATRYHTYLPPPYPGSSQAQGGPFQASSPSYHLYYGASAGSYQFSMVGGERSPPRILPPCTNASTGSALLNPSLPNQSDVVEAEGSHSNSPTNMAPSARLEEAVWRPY
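Wherever RUNX1 binding intensity (PBM fluorescence) in presence of ETS1, normalised to RUNX1-only experiment is given: Full-length recombinant human ETS1 or RUNX1 bound to double-stranded 36-bp genomic probes on microarrays, detected by protein-specific primary antibody and Alexa488 secondary, spot fluorescence as median of four replicate spots.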

As to CCTGTACGGAAGCTACTCTGGTTTCATGTGGTTTCA, the ETS1 binding intensity was found to be 441 with ETS1 [1] and 654 in the assay with ETS1 [2]. For the same sequence, the RUNX1 binding intensity with RUNX1 was 1030.
The corresponding values for GCTGCCACTTCCCTTGCTTATTTCATGTGGTTTGGA are 552, 794 and 1980.
In the same order, the values of AGGCAAACAGGATGTTCCTCTCCCACATGCAGACTT are 4200, 3770 and 1300.
For the sequence CCAGCCCAGGAAACAAGGAACCCCAAAGCCACAGGA, the ETS1 binding intensity was 392 with ETS1 [1] and 579 in the assay with ETS1 [2]. Also, the RUNX1 binding intensity in the assay with RUNX1 worked out at 979.
Consider CATCAAGTATTTCCTCACGCAAGCAACCGCATCCAT, for which the results for the ETS1 binding intensity with ETS1 [1] and with ETS1 [2] were 392 and 634, respectively. Moreover, in the assay with RUNX1, the RUNX1 binding intensity is 1380.
For GACCTGGGCAGGAAGAGCGGCATGTGGGGCCCCCTG, the ETS1 binding intensity in the assay with ETS1 [1] came to 875; in the assay with ETS1 [2], 795. Further, in the assay with RUNX1, the RUNX1 binding intensity stood at 874.
As to ATCATCTAGGAGACAGGATGTGGTTAGGGTGTTAAA, the ETS1 binding intensity in the assay with ETS1 [1] stood at 6360; with ETS1 [2] it was 59800. In the assay with RUNX1, the RUNX1 binding intensity was determined as 7840.
In the same order, the values of GCGCCCGGAAGGAAGGCTGGGGTAGGTTGTGGTTTC are 476, 2740 and 1140.
The corresponding values for ATTCCTAGAGAGGAAATGCGGGCTCAGGGTGTCGGC are 1550, 1560 and 897.
In the same order, the values of ACAACTTCCTGTGGGATTTTTGGTGTCTGCGGCTCA are 818, 858 and 2810.
For TGGAGTGGAGGAAGTGGTGTTACCACAGCTCAGAGG, the ETS1 binding intensity was found to be 1050 in the assay with ETS1 [1] and 2680 in the assay with ETS1 [2]. The RUNX1 binding intensity with RUNX1 stood at 1230.
The corresponding values for ACATTTCCTTTTGGTATTTAAAGTAACCACACAGAA are 495, 668 and 2120.
In the same order, the values of AGGGCTGAAACAGGATGTGGTGAGTGAGGTAGGGTG are 6020, 16600 and 3160.
For the sequence CTGCTTCCGGCCCCGGGGTTCGCTACCCCACAATCC, the ETS1 binding intensity with ETS1 [1] was determined as 1210; with ETS1 [2], 1240. For the same sequence, the RUNX1 binding intensity with RUNX1 amounted to 2530.
In the same order, the values of GGCTTCCGCCGCCACCACTGCCCCTCAACCGCCACG are 518, 601 and 2040.
In the same order, the values of CCGCCCTAGAGCAGGAAATAGCGGTCAGCGCCAGCT are 2740, 7280 and 1980.
The corresponding values for TCATATCCGGCAGGAATGGGTTTTGTGGCTTTGTGC are 752, 1400 and 3620.
Regarding TACCTACATCCTGCCACCACCCGAGGGGACCGCAAG, the ETS1 binding intensity with ETS1 [1] is 496; with ETS1 [2], 974. Also, the RUNX1 binding intensity with RUNX1 was determined as 2810.
In the same order, the values of AGCGCCCCATCCCGCGGATGTGGTAAAGCTTCGCGC are 658, 4400 and 1570.
Take CCCACCCAGGAAGCCGTCCTAACCACAACAGCCCTC: the ETS1 binding intensity was 514 in the assay with ETS1 [1] and 2580 in the assay with ETS1 [2]. In the assay with RUNX1, the RUNX1 binding intensity is 6790.
The corresponding values for GCTTACACTTCCTCCCTGAACCCCTGCGGTTTCACA are 511, 1960 and 10200.
The corresponding values for GGAGGAAGTGACACCCACCCACTGCCCCCGCAAGGT are 962, 987 and 963.
The corresponding values for CTCTTCCTGCCTGTCCGTGGCTGGTGTGGTTTGCGT are 457, 616 and 2670.
Take TACCCCGCCGGAAGCCCCCTGCTCTGTGGGAACCGG: the results for the ETS1 binding intensity in the assay with ETS1 [1] and with ETS1 [2] were 2480 and 3660, respectively. Besides, the RUNX1 binding intensity with RUNX1 stood at 1270.
In the same order, the values of TATGTGTTTTAGGCAGGATGTGGGTTTTAGTCTTTC are 8060, 36400 and 2200.
In the same order, the values of CTGACAGTTACTTCCTGTCTTTGTGGGCGATTGTGA are 3170, 4620 and 2390.
In the same order, the values of GCTTGCTCCCACAGGAAACCGCAGGCTTCGGGCACA are 3190, 9810 and 12000.
On to CTTAGTGTTTGAGGATGTGGGTTTTACAATCAGATC, for which the values for the ETS1 binding intensity with ETS1 [1] and in the assay with ETS1 [2] were 845 and 2490, respectively. For the same sequence, in the assay with RUNX1, the RUNX1 binding intensity is 1310.
On to TTGTCAGATGGCGAAGGAAACCGCGAAATTCGCCAT, for which the results for the ETS1 binding intensity with ETS1 [1] and with ETS1 [2] were 608 and 1270, respectively. For the same sequence, the RUNX1 binding intensity with RUNX1 was determined as 1050.
In the same order, the values of ACCGGATGCCGGGGCACCGCCAGATGTGGCCACGAG are 1500, 1730 and 941.
In the same order, the values of CATACAGGATGCTGGGGTATGTAAAACAAACCACGG are 708, 678 and 964.
In the same order, the values of TGGGTACTTCCTGTGACAAATCGAGTTGACCACATG are 1190, 2230 and 1720.
For the sequence GCTCTGCAGGATGTGGCTGTGACCGCAGTGAGGAGC, the values for the ETS1 binding intensity with ETS1 [1] and with ETS1 [2] were 1290 and 11800, respectively. For the same sequence, the RUNX1 binding intensity with RUNX1 is 7480.
With GTTGTCTTCTTCCTGAGTAAACCGCAGTGCAGAGAA, the ETS1 binding intensity was 456 in the assay with ETS1 [1] and 1120 with ETS1 [2]. The RUNX1 binding intensity in the assay with RUNX1 is 6380.
In the same order, the values of CCACGTAAAGGCGGAAGCGGTTGAGTGGACGCCATC are 3090, 4150 and 1640.
In the same order, the values of TGTTGTAGGGGAAGTGGTGTGTGGTATTCCTGGGGA are 797, 1690 and 1070.
The corresponding values for CTGCCCACCGGAAACGATGGCGCGAGGCCGCAGAGC are 6160, 7790 and 1660.
In the case of GGAGGAAGAGGAGGATGTGGTGAGCCGCTCCCCGCC, the ETS1 binding intensity worked out at 923 with ETS1 [1] and 1870 with ETS1 [2]. In addition, in the assay with RUNX1, the RUNX1 binding intensity is 1260.
In the same order, the values of GGCCCGGCCGGAAGAAGCCACCTCCCCCGCACGCGT are 2410, 2860 and 1240.
Consider TGCAGCTTCCTGTCTGAGGCTTTGTGGTCCTTTCAT, for which the ETS1 binding intensity with ETS1 [1] amounted to 753; with ETS1 [2], 889. In the assay with RUNX1, the RUNX1 binding intensity came out at 2480.
In the same order, the values of TCTTCTTCCTCCCCCACCCCAAAAGCCACAGGTGAC are 492, 441 and 1410.
In the same order, the values of GACAAAGAGGAAGTCCCCAAAAACCACAATAACAGT are 910, 4080 and 3900.
